Rows were chosen to be rich in hits. Some 4.1% of all compounds tested hit in one or more screens of this group.
tim23-1 inh – inhibits growth of tim23-1 mutant yeast | inhibition, % at 20 µM | 1.3% of 330,000 active | AID 463212 | S. cerevisiae tim23-1 growth, BacTiter-Glo luminescence, 24 h;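 active = growth inhibition of the mutant yeast at or above 50%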;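 note: temperature-sensitive mutant grown at 25 °C; plate controls were DMSO-treated mutant yeast for no effect and medium wells lacking yeast for full effect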
NALP3 yeast inh – blocks the NALP3 inflammasome reconstituted in yeast | inhibition, % at 10 µM | AID 2825 | Yeast reconstituted NLRP3/ASC/caspase-1, beta-gal luminescence, 24 h | 0.39% of 330,000 active;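 active = inhibition of 50% or more; inactive = inhibition below 50%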;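 note: plate controls were induced DMSO wells for no effect and uninduced yeast grown without galactose for full effect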
NALP1 inh – inhibitors of NALP1 inflammasome in yeast; S. cerevisiae NALP1/ASC/caspase-1 growth, X-gal OD620, 72 h; 0.61% of 280,000 active; AID 2071; inhibition, % at 10 µM; in the data active = inhibition mostly above about 24%, no sharp cut-off; inactive = mostly below about 32%
TIM10 inh – TIM10 yeast growth inhibition. 1.4% of 330,000 active. S. cerevisiae TIM10 strain growth, BacTiter-Glo luminescence, 24 h. inhibition, % at 10 µM;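 active = inhibition of 40% or more at the single tested concentration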;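 note: wild-type TIM10 isogenic control strain grown at permissive 25 °C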
tim10-1 inh – inhibits growth of tim10-1 mutant yeast; AID 463190; 2.2% of 330,000 active; inhibition, % at 20 µM; S. cerevisiae tim10-1 ts strain growth, BacTiter-Glo, 24 h;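 active = inhibition of at least 40%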;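 note: mutant grown at 25 °C; 0% = DMSO wells with yeast and 100% = wells holding no yeast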
tim10-1 confirm – confirmation of tim10-1 mutant yeast growth inhibitors; shares compounds with tim10-1 inh; S. cerevisiae tim10-1 ts strain growth, BacTiter-Glo, 24 h; inhibition, % at 20 µM; 56% of 7,400 active; AID 463213;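 active = inhibition of yeast growth at or above a set limit in either of two repeat tests at 20 µM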;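 note: tim10-1 mutant grown at permissive 25 °C to find synthetic lethal compounds; 0% = DMSO yeast wells and 100% = medium wells without yeast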
Numbers without * were called inactive; x = no result given.

SMILES	tim23-1 inh	NALP3 yeast inh	NALP1 inh	TIM10 inh	tim10-1 inh	tim10-1 confirm
Clc1ccccc1C1=CC(c2ccco2)n2ncnc2N1 (stereo unspecified)	36	13	6	8	10	x
O=C(Nc1ncc2c(n1)-c1ccccc1CC2)c1ccc(Cl)cc1	46	30	-1	25	47*	37*
COCCCNC(=S)N1CCN(c2nc(-c3ccc(F)cc3)cs2)CC1	48	18	-77	19	44*	33*
Cc1ccc(-c2csc3nc(SCC(N)=O)n(Cc4ccccc4)c(=O)c23)cc1	37	20	21	19	31	x
CCN1CCc2c(OCC(=O)N3N=C(c4cccs4)CC3c3ccc(F)cc3)cccc2C1=O (stereo unspecified)	23	6	31	22	21	x
CN(CC(=O)Nc1ccc(N2CCOCC2)cc1)C(=O)CSc1ccc(F)cc1	-10	8	x	12	-4	x
CCOc1ccc(-c2nc3n(c(=O)c2C#N)CCS3)cc1	-15	-8	8	22	31	x
CS(=O)(=O)N1CCC(C(=O)Nc2cccc(Br)c2)CC1	5	13	17	-3	4	x
CCc1cc2c(C)cc(=O)oc2cc1OC(=O)C1CCCN1C(=O)OC(C)(C)C (stereo unspecified)	3	11	-22	23	46*	21
CC(/C=N/NC(=O)c1ccncc1)=C\c1ccccc1	10	4	5	5	2	x
Cc1ccc2[nH]c3c(=O)n4c(nc3c2c1)SCC4	22	5	11	25	45*	30
COc1ccc(NS(=O)(=O)c2cccc(C(=O)N3CCN(c4ccccc4O)CC3)c2)cc1	-7	7	x	-1	-4	x
[O-][N+]1=c2ccc(Nc3ccccc3)cc2=NC12CCCCC2	x	x	28	x	x	x
Cc1[nH]c2ccc(C(=O)N3CCN(c4cccc(Cl)c4)CC3)cc2c1C	48	10	0	13	56*	13
CCOc1ccc(C(=O)N2CCC3(CC2)NCCc2[nH]cnc23)cc1	8	3	10	2	-4	x
FC(F)(F)c1ccc(NC(=S)NC2CCCCC2)cc1	36	39	0	36	43*	38*
COc1ccccc1C(=O)Nc1ccc(C(=O)O)cc1	14	1	-17	12	-4	x
O=C1NC(=O)/C(=C/c2ccccc2OCc2ccccc2)S1	20	18	-14	40	46*	37*
C=CCc1cccc(CNc2ccc(Br)cc2)c1O	37	20	6	35	43*	64*
Cc1c(C(=O)Nc2nonc2-c2ccc(F)cc2)oc2ccc(F)cc12	-4	-40	-3	2	44*	-17
O=C(Nc1ccc(N2CCN(C(=O)c3ccccc3F)CC2)cc1)c1cncc(Br)c1	35	29	10	13	46*	31*
O=C(O)c1ccc(CSc2nnc(-c3ccccc3)n2-c2ccccc2)cc1	3	5	23	-1	18	x
Fc1cccc(NC(=S)NCc2ccccc2Cl)c1	38	2	6	29	50*	44*
CN1/C(=C\C(=O)COC(=O)CNC(=O)c2ccc3ccccc3c2)C(C)(C)c2ccccc21	32	-2	28	14	44*	16
CN1/C(=C\C(=O)COC(=O)CN2C(=O)C3CC=CCC3C2=O)C(C)(C)c2ccccc21 (stereo unspecified)	21	8	-8	12	42*	22
SMILES	tim23-1 inh	NALP3 yeast inh	NALP1 inh	TIM10 inh	tim10-1 inh	tim10-1 confirm
C=COC(=O)CSc1snc(SCC(=O)OC)c1C#N	31	16	9	14	43*	7
CC(=O)NC(Cc1c[nH]c2ccccc12)C(=O)NCCc1ccccn1 (stereo unspecified)	-4	-4	-5	-14	4	x
Cc1ccccc1NC(=O)CN1C(=O)S/C(=C/c2cccnc2)C1=O	21	27	0	17	8	x
C=CCNC(=S)N/N=C(\C)c1ccc(OC)cc1	7	1	12	20	41*	14
COc1cccc2sc(Nc3nc(-c4ccccn4)cs3)nc12	50	13	-12	13	52*	34*
CC1=CC(C)(C)Nc2ccc(OC(=O)c3cccnc3)cc21	33	8	23	13	40*	25
COc1ccc(-n2ncc(C(C)NS(=O)(=O)c3cc(F)ccc3C)c2C)cc1 (stereo unspecified)	29	-5	1	9	18	x
Cc1ccccc1OCC(=O)Nc1ccc(S(=O)(=O)N2CCCC2)cc1	23	5	x	25	49*	37*
O=C(COC(=O)CCCSc1nc2ccccc2[nH]1)Nc1ccc(Cl)cc1	-3	7	22	1	-27	x
Clc1ccc(-n2ncc3c(NCc4ccco4)ncnc32)cc1	16	16	12	13	23	x
O=C(/C=C/c1ccccc1Cl)NCc1ccccc1	11	25	-8	1	15	x
CCC1CCCCN1Cc1cc(OC)c(O)c([N+](=O)[O-])c1 (stereo unspecified)	-1	-73	10	4	43*	14
Cc1cc(C)c(COc2ccc(/C=N/n3c(C)n[nH]c3=S)cc2)c(C)c1	39	18	13	14	41*	11
CN1C(=O)C(=O)/C(=C(/O)c2ccc(Br)cc2)C1c1ccc(F)cc1 (stereo unspecified)	-2	7	2	-13	-5	x
COc1ccc(N(Cc2ccccc2)C(=O)OC(C)(C)C)c(C(=O)N(C)OC)c1	31	-5	x	13	19	x
Cc1ccc(S(=O)(=O)CCC(=O)N(CCCN2CCOCC2)c2nc3ccccc3s2)cc1	18	32	x	35	42*	42*
O=C(NCCCN1CCOCC1)c1ccc(/C=C2\Oc3ccccc3N(Cc3ccccc3F)C2=O)cc1	42	9	16	9	47*	12
CCOc1cc(/C=C2\C(=O)N(c3nc(-c4ccc(Br)cc4)cs3)N=C2c2ccccc2)ccc1O	24	-10	8	10	47*	15
COc1ccc(-c2c[n+]3c4n2CCCCC4=C(c2ccccc2)C3)cc1	37	6	12	36	45*	17
COC(=O)c1ccc(C2=NOC(C)(c3nnc(Cc4ccccc4)o3)C2)cc1 (stereo unspecified)	1	23	x	-4	14	x
O=C(/C=C/c1cccs1)N1CCOCC1	-3	-7	11	-2	-9	x
Cc1ccc(C)c(NC2CCCCC2NS(=O)(=O)c2ccccc2)c1 (stereo unspecified)	37	5	14	25	46*	22
CCOc1cc(/C=C2/NC(=O)N(Cc3ccccc3F)C2=O)ccc1O	15	8	4	13	33	x
Cc1ccccc1NC1=NC(=S)N(c2ccccc2)C12CCOC(C)(C)C2 (stereo unspecified)	30	3	18	37	37	x
